29 molecules from PubChem BioAssay AID504942 (Broad Institute, 2011) can be followed below.

Entries with a potency or affinity are not part of this list. Calls of active or inactive are those of the source. How the calls were made is not given here.

This experiment can be described thus: toxicity to human HeLa cells – cell-based, 48 h, plate reader, cherry-picks, cytotoxicity control, dose response (AID 504942). As to conditions: series mostly up to 38 µM.
In the case of `COC(=O)c1cc(-c2ccc(OC)cc2)on1`, the molecule was classed as inactive.
The result for `CCC(C)NS(=O)(=O)c1ccc(OC)c(Cl)c1Cl` (centres undefined) reads “inactive”; that for `O=C1N[C@@H](Cc2ccccc2)[C@@H](c2ccco2)O1`, “inactive”; that for `N#CC(c1ccc(Cl)nn1)c1c(F)cccc1Cl` (centres undefined), “inactive”.
The value for `COC(=O)c1cc(-c2ccc(Br)cc2)on1` was “inactive”; that for `Cc1cc(C)nc(N(C#N)Cc2ccccc2)n1` was “inactive”; that for `COc1ccc(CNCc2cccc(Cl)c2)cc1` was “inactive”.
The result for `COc1ccc(C(C#N)c2ccc(Cl)nn2)cc1` (centres undefined) reads “inactive”.
With `CCOc1ccc(-n2cccc2C=O)cc1`, the molecule was classed as inactive.
`O=S1(=O)CCOC[C@H](c2ccccc2)N1Cc1cccc(Cl)c1`: the molecule was classed as inactive.
In the case of `Cn1cccc1C(C#N)c1ccccc1C#N` (centres undefined), the call was inactive.
The result for `Clc1ccc2scc(CN3CCCC3)c2c1` reads “inactive”; that for `Cc1cc(NC(=O)c2c(F)c(F)c(F)c(F)c2F)no1`, “inactive”; that for `Cn1cccc1C(C#N)c1cccc(F)c1C#N` (centres undefined), “inactive”.
With `COC(=O)c1ccc(OC(=O)c2cccs2)cc1`, the outcome was inactive.
In the case of `O=[N+]([O-])c1ccc(N2CCCC2)nc1`, the outcome was inactive.
The result for `Clc1cccc(CNCCCSc2ncccn2)c1` reads “inactive”; that for `CCOC1=CC(=O)OC(c2ccccc2)C1` (centres undefined), “inactive”.
`N#CN(Cc1ccccc1)Cc1ccccc1`: the result was inactive.
As for `COc1ccc(N=C(C)C2=C(O)CSC2=O)cc1`, the result was inactive.
The value for `Cc1ccc(C)c(S(=O)(=O)NC2CCSC2=O)c1` (centres undefined) was “inactive”.
On to `N#CC(c1ccc(Cl)cc1)c1ncc(C(F)(F)F)cc1Cl` (centres undefined), for which the call was inactive.
The result for `O=C(NC1CCCC1)c1cccc(Cl)c1` reads “inactive”.
Regarding `C#CCSc1ncc(-c2ccccc2)cn1`, the call was inactive.
Regarding `O=C(NC1CCCCCCC1)c1cccc(Cl)c1`, the result was inactive.
The result for `CCCNS(=O)(=O)c1ccc(OC)c(Cl)c1Cl` reads “inactive”; that for `Cc1cc(C)nc(N(C#N)Cc2cccc([N+](=O)[O-])c2)n1`, “inactive”; that for `N#CC(c1cccc(Cl)c1)c1ncc(C(F)(F)F)cc1Cl` (centres undefined), “inactive”.
The result for `Nc1ccc(OCc2ccccc2)cc1[N+](=O)[O-]` reads “inactive”.
